Data on 35 molecules can be found in PubChem BioAssay (EPA / NIEHS).

Where “and” joins values, the source holds several entries; their conditions need not be identical. Equal entries are not always repeated. Some compounds were tested as several samples or in several runs, with calls that do not always agree. Calls of active or inactive are those of the source. Rule for the calls: active = hit-call score of the fitted dose curve at least 0.9, where 1 is the maximum; inactive = score below 0.9.

This test is described as follows: ATG_DR4_LXR_CIS: Attagene CIS-FACTORIAL HepG2 Assay for human Liver X Receptor (LXR), DR4 submotif (AID 2282929). The settings on record: HepG2 Attagene DR4 cis-reporter, mRNA transcription; actives raise or lower the signal. The procedure: ATG_CIS is a cell-based, multiplexed-readout assay that uses HepG2, a human liver cell line, with measurements taken at 24 hours after chemical dosing in a 24-well plate.ATG_DR4_LXR_CIS is one of 52 assay component(s) measured or calculated from the ATG_CIS assay. It is designed to make measurements of mRNA induction, a form of inducible reporter, as detected with fluorescence intensity signals by Reverse transcription polymerase chain reaction (RT-PCR) and Capillary electrophoresis technology.Data from the assay component ATG_DR4_LXR_CIS was analyzed into 1 assay endpoint. This assay endpoint, ATG_DR4_LXR_CIS, was analyzed with bidirectional fitting relative to DMSO as the negative control and baseline of activity. Using a type of inducible reporter, measures of mRNA for gain or loss-of-signal activity can be used to understand the reporter gene at the transcription factor-level as they relate to the gene NR1H2 and NR1H3. Furthermore, this assay endpoint can be referred to as a primary readout, because this assay has produced multiple assay endpoints where this one serves a reporter gene function. To generalize the intended target to other relatable targets, this assay endpoint is annotated to the nuclear receptor intended target family, where the subfamily is non-steroidal.
Human liver HepG2 cells are transiently transfected with multiple reporter transcription units (MRTUs) in 6-well plates using FuGene 6 reagent (Roche; 3 ml FuGene/1 mg DNA). The MRTU constructs are regulated by a cis-regulating element (promoter). […] A major difference between the CIS and TRANS system is that in CIS activities of endogenous TFs are measured, whereas the TRANS assay evaluates changes in activities of exogenous, chimeric NR-Gal4 proteins. […] At the end of 24 hour incubation, total RNA was isolated using TriZol reagent (Invitrogen). The isolated RNA is then reverse-transcribed using oligo(dT) primer and Mo-MLV reverse transcriptase (Invitrogen) with DNAse I (Ambion) treatment for 30 min. The one-tenth of the produced cDNA was amplified by PCR using Taq DNA polymerase (Invitrogen) and two reporter sequence-specific primers. The PCR products were fluorescently labeled by primer extension with 6-arboxyfluorescein (6-FAM) 5'-labeled reporter sequence-specific primer (2 min at 95 C, 20 s at 68 C and 10 min at 72 C) and these products were digested with 5U of HpaI (New England Biolabs) for 2h at 37 C. The fragments were purified using Qiaquick PCR columns (Qiagen), analyzed on an ABI 3130xL genetic analyzer (Applied Biosystems) with peak positions identified by using a set of X-rhodamine (ROX)-labeled MapMarker1000 molecular weight standards (BioVentures). The raw capillary electrophoresis data was processed using Attagraph software (Attagene).
In the case of `CCCCOC(=O)[C@@H](C)Oc1ccc(Oc2ccc(C(F)(F)F)cn2)cc1`, the outcome was inactive. Still for that read-out and setting: next, `CCC(C)OC(=O)N1CCCCC1CCO` (stereo not given): “inactive”. Regarding `S=C(S)NCCNC(=S)S.[Mn+2].[S-]C([S-])=NCCN=C([S-])[S-].[Zn+2]`, the AC50 was 8.2 µM (active) and 50 µM (active) and 67.7 µM (active); the call was inactive. On to `COC(=O)c1ccccc1C(=O)O`, for which the outcome was inactive.

In the case of `Oc1ccc(C(c2ccc(O)cc2)C(Cl)(Cl)Cl)cc1`, the outcome was inactive. In the case of `CCNc1nc(N)nc(Cl)n1`, the molecule was called inactive. Still for that read-out and setting: then `C#C[C@]1(O)CC[C@H]2[C@@H]3CCC4=CC(=O)CC[C@@H]4[C@H]3CC[C@@]21CC`, with “inactive”; and `COC(=O)CSc1cc(N=c2sc(=O)n3n2CCCC3)c(F)cc1Cl`, with “inactive”. On to `CCCCCOC(=O)COc1cc(N2C(=O)C3=C(CCCC3)C2=O)c(F)cc1Cl`, for which the concentration at half-maximal activity (AC50) is 32.6 µM (active). Consider `CCCN(CCC)C(=O)SCC`, for which the molecule was classed as inactive. For `N#CSCSc1nc2ccccc2s1`, the molecule was called inactive and the concentration at half-maximal activity (AC50) is 3.05 µM (active). For the molecule `CCSC(=O)N(CC(C)C)CC(C)C`, the outcome was inactive.

Take `N[C@@H](Cc1cc(I)c(Oc2ccc(O)c(I)c2)c(I)c1)C(=O)O`: the result was inactive.

`CCCCC(CC)CN1C(=O)C2C3C=CC(C3)C2C1=O` (stereo not given): the concentration at half-maximal activity (AC50) was 85.4 µM (active). As to `CCCCCCC(C)OC(=O)COc1nc(F)c(Cl)c(N)c1Cl` (stereo not given), the call was inactive. With `CCN(Cc1c(F)cccc1Cl)c1c([N+](=O)[O-])cc(C(F)(F)F)cc1[N+](=O)[O-]`, the AC50 was 8.45 µM (active). Take `C[C@]12CC[C@@H]3c4ccc(O)cc4C[C@@H](CCCCCCCCCS(=O)CCCC(F)(F)C(F)(F)F)[C@H]3[C@@H]1CC[C@@H]2O` (stereo not given in full): the molecule was called inactive. For the molecule `c1ccc2[nH]c(-c3cscn3)nc2c1`, the concentration at half-maximal activity (AC50) was 32.1 µM (active) and the result was inactive. Take `S=C([S-])NCCNC(=S)[S-].[Mn+2]`: the call was inactive.

`CC(=O)[C@H]1CC[C@H]2[C@@H]3CCC4=CC(=O)CC[C@]4(C)[C@H]3CC[C@]12C`: the AC50 was 8.67 µM (active) and the result was inactive. As to `CCC(O)=C1C(=O)CC(C(=O)O)CC1=O` (stereo not given), the result was inactive. On to `COCCO`, for which the call was inactive. On to `CC1(C)C(C=C(Cl)Cl)C1C(=O)OCc1cccc(Oc2ccccc2)c1` (stereo not given), for which the AC50 is 29.9 µM (active). Take `O=C(c1ccc(O)cc1O)c1ccc(O)cc1O`: the result was inactive. Regarding `CCCOC(=O)NCCCN(C)C`, the molecule was called inactive.

Regarding `O=C(O)C1(C(=O)Nc2ccc(Cl)cc2Cl)CC1`, the molecule was called inactive. The same measure, in the same setting: next, `CCCOC(=O)c1ccc(C(=O)OCCC)nc1`: “inactive”; `CC(C)(c1ccc(O)cc1)c1ccc(O)cc1`: “inactive”. With `CC(C)CCCCCCc1ccc(O)cc1`, the AC50 was 15.9 µM (active) and 21 µM (active) and 16.6 µM (active); the outcome was inactive. Regarding `COC(=O)c1ccccc1S(=O)(=O)NC(=O)Nc1nc(OC(F)F)cc(OC(F)F)n1`, the call was inactive. As to `COc1c(Cl)ccc(Cl)c1C(=O)O`, the call was inactive. Take `CCOC(=O)COc1cc(-n2ncc(C(F)(F)F)c(C)c2=O)c(F)cc1Cl`: the molecule was called inactive. `COC(=O)c1ccc(CNS(C)(=O)=O)cc1S(=O)(=O)NC(=O)Nc1nc(OC)cc(OC)n1`: the outcome was inactive. Regarding `C=CCOC(Cn1ccnc1)c1ccc(Cl)cc1Cl` (stereo not given), the concentration at half-maximal activity (AC50) is 76.1 µM (active). Consider `CCCCOCCOCCOCc1cc2c(cc1CCC)OCO2`, for which the AC50 was 89.8 µM (active).

The term AC50 denotes the concentration at which the activity in the assay is half-maximal.
